From PubChem
A selection: hits, their analogues and other compounds. The true share with any hit is near 19%.
HT1080 IDH1KD tx: qHTS for induction of synthetic lethality in tumor cells producing 2HG: qHTS for the HT-1080-IDH1KD cell line. HT-1080 IDH1 knockdown viability, ATP luminescence, 48 h. actives 2% (n = 360,000). Potency, µM (titrated, usually from 46.1 µM), hits mostly cytotoxic
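Assay cells: HT-1080 with IDH1 knockdown, 750 per well, RPMI/5% FBS. Exposure: 48 h at 37 °C following 2 h pre-incubation. Read: CellTiter-Glo luminescence; fitted concentration-response, curve class assigned.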
IL1B secr inh: qHTS for Inhibitors of Inflammasome Signaling: IL-1-beta AlphaLISA Primary Screen. THP-1 LPS/ATP IL-1B secretion, AlphaLISA, 16 h; active compounds read low. activity change, % at 57.5 µM. actives 4.7% (n = 360,000). AID 743279, 2014; in the data active = activity change below about -50%; inconclusive = mostly about -30% to -49%
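Secreted IL-1B measured by AlphaLISA bead assay after 16 h compound exposure of THP-1 cells; compounds (final up to 57.5 uM) added 1 h before LPS (250 ng/mL) and ATP (1.25 mM) stimulation; lower signal means less secretion.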
TDP1 cell noCPT: qHTS for Inhibitors of human tyrosyl-DNA phosphodiesterase 1 (TDP1): qHTS in cells in absence of CPT; Potency, µM (series often up to 46.2 µM), usual class: inhibitors; actives 15% (n = 420,000); DT40 Tdp1-/- hTDP1 cells, no CPT, ATP luminescence, 48 h; note: nearly all actives have a fitted effect of over 55% in size
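Readout: luminescence from CellTiter-Glo after 30 min in the dark at RT. Cells: DT40 Tdp1-/- with stable hTDP1, 400/well. Exposure: compounds alone, ≥48 hr, 37 °C.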
TDP1 cell CPT: qHTS for Inhibitors of human tyrosyl-DNA phosphodiesterase 1 (TDP1): qHTS in cells in presence of CPT; chicken DT40 Tdp1-/-;hTDP1 cells + 20 nM CPT, ATP luminescence, 48 h; Potency, µM (series often up to 46.2 µM), actives largely listed as inhibitors; actives 12% (n = 420,000); AID 686979, 2013; note: nearly all actives have a fitted effect of over 55% in size
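Chicken DT40 Tdp1-/- cells complemented with human TDP1, 400 cells/well, exposed to compounds plus 20 nM camptothecin for at least 48 h at 37 C; viability read as ATP content by CellTiter-Glo luminescence.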
ELG1 repair inh: qHTS screen for small molecules that inhibit ELG1-dependent DNA repair in human embryonic kidney (HEK293T) cells expressing luciferase-tagged ELG1; actives 2.3% (n = 330,000); Potency, µM (top dose mostly 46.1 µM), actives largely listed as inhibitors; HEK293T ELG1-luciferase reporter, luminescence, 16 h; DNA damage induced by 5-fluorouridine; AID 504467, 2011; note: nearly all actives have a fitted effect of over 55% in size
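Cells (2,000 per well) received 5-fluorouridine plus test compound or DMSO and were incubated 16 hr at 37 °C, 5% CO2. Luciferase activity was read by luminescence 30 min after ONE-Glo addition; signal suppression marked inhibition of damage-induced ELG1 function.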
HT1080-NT tox: qHTS for induction of synthetic lethality in tumor cells producing 2HG: qHTS for the HT-1080-NT fibrosarcoma cell line. HT-1080-NT fibrosarcoma viability, CellTiter-Glo ATP luminescence, 48 h. Potency, µM (top dose mostly 46.1 µM), hits mostly cytotoxic. actives 1.6% (n = 360,000). AID 686970, 2013;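 note: NT is the 2HG producing partner of a matched IDH1 knockdown line; nearly all actives have a fitted effect of over 55% in size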
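Viability by CellTiter-Glo luminescence after 48 h compound exposure at 37C of HT-1080-NT cells (750/well, RPMI, 5% FBS). % activity scaled between DMSO wells and medium-only wells, then curve-fitted and categorized by curve class.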
Hits are given with their value. Unless noted, calls come from the whole dose curve; as a rule, active = well fitted curve in the direction sought with a large enough effect; inconclusive = small, poorly fitted or top-dose-only effect, or another doubt; inactive = no such curve, though single readings can be large; an effect the other way counts as inactive or inconclusive.

COC(=O)c1cc(S(=O)(=O)NCCc2ccc(C)cc2)c[nH]1 was read as HT1080 IDH1KD tx inactive, IL1B secr inh inactive, TDP1 cell noCPT inconclusive, TDP1 cell CPT inconclusive, ELG1 repair inh inactive and HT1080-NT tox inactive.
For CN(O)/C=C/C(=O)c1ccc(Br)cc1 the results were HT1080 IDH1KD tx inactive, IL1B secr inh inconclusive, TDP1 cell noCPT inconclusive, TDP1 cell CPT 16.4µM, ELG1 repair inh inactive and HT1080-NT tox inactive.
COc1cc(CNC(=O)Nc2nc(C(N)Cc3ccc(C(F)(F)F)cc3)cs2)cc(OC)c1OC (centres undefined) was read as HT1080 IDH1KD tx inconclusive, IL1B secr inh -59.0, TDP1 cell noCPT 11.6µM, TDP1 cell CPT 13µM and HT1080-NT tox inconclusive.
Screening Cc1cc(C(=O)N2CCC2(C)C(=O)NCc2cccc3ccccc23)nn1C (centres undefined) returned HT1080 IDH1KD tx inactive, IL1B secr inh inactive, TDP1 cell noCPT inconclusive, TDP1 cell CPT inactive and HT1080-NT tox inactive.
`COCCn1cnc2c(c1=O)c1nc3ccccc3nc1n2/N=C/c1ccc(OC)c(OC)c1` gave HT1080 IDH1KD tx inactive, IL1B secr inh inactive, TDP1 cell noCPT 16µM, TDP1 cell CPT 18µM, ELG1 repair inh 5.8µM and HT1080-NT tox inactive.
`CCOC(=O)c1sc(N(Cc2ccccc2)C(=O)CSc2ncn[nH]2)nc1C` gave HT1080 IDH1KD tx inactive, IL1B secr inh -52.2, TDP1 cell noCPT inconclusive, TDP1 cell CPT inconclusive, ELG1 repair inh inactive and HT1080-NT tox inactive.
`Cc1ccc(-c2nc(-c3nccc4ccccc34)oc2-c2ccccc2)cc1` gave HT1080 IDH1KD tx inactive, IL1B secr inh inactive, TDP1 cell noCPT 13µM, TDP1 cell CPT inconclusive, ELG1 repair inh inconclusive and HT1080-NT tox inactive.
Screening O=C(CCCn1c(=O)c2ccccc2n(CC(=O)Nc2cccc(Cl)c2)c1=O)NCc1ccc2c(c1)OCO2 returned TDP1 cell noCPT 15µM and TDP1 cell CPT inconclusive.
Cc1ncc(COC(=O)C(C)C)c2cc(C(=O)Nc3ccccc3C(F)(F)F)c(=O)oc12 was read as TDP1 cell noCPT inactive and TDP1 cell CPT inactive.
`CCCOP(=O)(OCCC)C(Nc1ccc(C(=O)O)cc1)c1ccccc1` (centres undefined) gave HT1080 IDH1KD tx inactive, IL1B secr inh inactive, TDP1 cell noCPT inactive, TDP1 cell CPT inactive, ELG1 repair inh inactive and HT1080-NT tox inactive.
CCOC(=O)N1CCC(NC(=O)c2ccc3c(c2)N=C(CC)c2cc(C)ccc2S3)CC1 was read as HT1080 IDH1KD tx 5.8µM, IL1B secr inh inactive, TDP1 cell noCPT 18µM, TDP1 cell CPT 10µM, ELG1 repair inh inconclusive and HT1080-NT tox inconclusive.
`CCS(=O)(=O)C1=NSC2=NC(=O)/C(=C\c3ccc(OC(=O)c4ccco4)cc3)C(=N)N21` gave HT1080 IDH1KD tx inactive, IL1B secr inh inactive, TDP1 cell noCPT inactive, TDP1 cell CPT inactive, ELG1 repair inh inactive and HT1080-NT tox inactive.
`CCOc1ccc(N(C)C(=O)c2oc(=O)c3ccccc3c2-c2ccccc2)cc1` gave TDP1 cell noCPT 15µM and TDP1 cell CPT 18µM.
CN(Cc1ccc(Cl)cc1Cl)C(=O)c1cccc(S(=O)(=O)NCc2ccccc2)c1 was read as HT1080 IDH1KD tx inactive, IL1B secr inh inconclusive, TDP1 cell noCPT inconclusive, TDP1 cell CPT inconclusive and HT1080-NT tox inactive.
For CCOCCCn1c(SCC(=O)NC(C)(C)C)nc2ccccc2c1=O the results were HT1080 IDH1KD tx inactive, IL1B secr inh inactive, TDP1 cell noCPT inactive, TDP1 cell CPT inactive, ELG1 repair inh inactive and HT1080-NT tox inactive.
For COc1cc(-c2noc(C)c2C(=O)NCc2ccc(C)o2)cc(OC)c1OC the results were HT1080 IDH1KD tx inactive, IL1B secr inh inactive, TDP1 cell noCPT inconclusive, TDP1 cell CPT inconclusive, ELG1 repair inh inactive and HT1080-NT tox inactive.
CC(=O)c1ccc(S(=O)(=O)NC2CC(=O)N(c3cccc(F)c3)C2)cc1 (centres undefined) was read as HT1080 IDH1KD tx inactive, IL1B secr inh inactive, TDP1 cell noCPT inactive, TDP1 cell CPT inconclusive, ELG1 repair inh inactive and HT1080-NT tox inactive.
For Nc1ccc(Nc2nc(-c3cc4ccccc4oc3=O)cs2)cc1 the results were HT1080 IDH1KD tx inactive, IL1B secr inh -89.7, TDP1 cell noCPT 8.2µM, TDP1 cell CPT 18.4µM, ELG1 repair inh inconclusive and HT1080-NT tox inactive.
CCOc1cc(C(=O)NCCN2C(=O)S/C(=C\c3cccnc3)C2=O)cc(OCC)c1OCC was read as HT1080 IDH1KD tx inactive, IL1B secr inh inactive, TDP1 cell noCPT inconclusive, TDP1 cell CPT inconclusive, ELG1 repair inh 18µM and HT1080-NT tox inactive.
Screening COc1cc(-c2nc(-c3ccc(NC(=O)c4ccc5c(c4)OCO5)cc3)no2)cc(OC)c1OC returned HT1080 IDH1KD tx 5.2µM, IL1B secr inh inconclusive, TDP1 cell noCPT inconclusive, TDP1 cell CPT inconclusive, ELG1 repair inh inconclusive and HT1080-NT tox 4.6µM.
For Cc1cc(C)c(OCC(=O)N(Cc2ccc(N(C)C)cc2)CC2CCCO2)c(C)c1 (centres undefined) the results were TDP1 cell noCPT 10µM and TDP1 cell CPT 16µM.
`CCOc1cc(-c2ccccc2)nc2c1CN(S(=O)(=O)c1ccc(C)cc1)C(c1cccc(Cl)c1)C2` (centres undefined) gave HT1080 IDH1KD tx inactive, IL1B secr inh inactive, TDP1 cell noCPT 9.2µM, TDP1 cell CPT inconclusive and HT1080-NT tox inconclusive.
`COCCCn1cnc2c(c1=O)c1nc3ccccc3nc1n2CCc1ccccc1` gave HT1080 IDH1KD tx inactive, IL1B secr inh inconclusive, TDP1 cell noCPT 18µM, TDP1 cell CPT inconclusive, ELG1 repair inh inconclusive and HT1080-NT tox inactive.
`Cc1sc(NC(=O)c2ccco2)c(C(c2cccnc2)N2CCCC2)c1C` (centres undefined) gave HT1080 IDH1KD tx inconclusive, IL1B secr inh inactive, TDP1 cell noCPT 2.31µM, TDP1 cell CPT 2.91µM, ELG1 repair inh inactive and HT1080-NT tox inconclusive.
`CCOc1ccc(N(C(=O)c2ccccc2F)S(=O)(=O)c2ccc3c(c2)n(C)c(=O)n3C)cc1` gave TDP1 cell noCPT inactive and TDP1 cell CPT inactive.
For COc1ccccc1NS(=O)(=O)c1cc(NC(C)=O)ccc1N1CCCCC1 the results were HT1080 IDH1KD tx inactive, IL1B secr inh inconclusive, TDP1 cell noCPT inactive, TDP1 cell CPT inactive, ELG1 repair inh inactive and HT1080-NT tox inactive.
For S=C1SCN(CC2CC2)CN1CC1CC1 the results were HT1080 IDH1KD tx inactive, IL1B secr inh inactive, TDP1 cell noCPT 4.6µM, TDP1 cell CPT 0.58µM, ELG1 repair inh inactive and HT1080-NT tox inconclusive.
For CC(C)COc1ccc(C(=O)Nc2cccc(-c3nc4ccccc4[nH]3)c2)cc1 the results were TDP1 cell noCPT 21µM and TDP1 cell CPT 18µM.
